Screening results as filed in PubChem BioAssay.
This is one part of a sample in which hits are shown more often than they occur.
Pf Dd2 growth = blocks in vitro growth of P. falciparum Dd2; P. falciparum Dd2 growth, SYBR Green, 72 h; Potency, µM (highest dose often 28.9 µM), actives largely listed as inhibitors; 4.3% of 120,000 active; AID 1347417; active = well fitted inhibition curve with a large enough effect; also: nearly all actives have a fitted effect of over 65% in size
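Infected erythrocytes (Dd2, 0.3% parasitemia, 2.5% hematocrit final) are added to compound in RPMI-1640/Albumax II medium, grown 72 h at 37C in low oxygen, then lysed with saponin/Triton-X containing SYBR Green and read by fluorescence.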
Hits are given with their value; – = inactive; [ ] = dose if it differs, or a comment.

SMILES	Pf Dd2 growth
Cn1cccc1C(=O)NC[C@H]1O[C@@H](CO)[C@@H](O)[C@H]1N1CCOCC1	–
C[C@@H]1CN(C(=O)c2cnc3sccn3c2=O)C[C@@]1(O)C1CCC1	–
CN1CCN(C(=O)N[C@@H]2CCOC[C@H]2OCc2ccccc2)CC1	–
COc1cccc(-c2cn3c(n2)sc2cc(C(=O)NCCC4=CCCCC4)ccc23)c1	–
CCC1=C(C(=O)OC)C(c2ccccc2F)N2C(CC(=O)N3CCCC3)=CSC2=N1 (stereo not given)	–
O=C(NCc1ccccc1Cl)c1cc2c(s1)-c1ccccc1SC2	–
O=C(c1ccc(C(F)(F)F)cc1)N1CCC2(C1)C(=O)N(c1ccccc1)c1ccccc12 (stereo not given)	10µM
CN(Cc1ccc2nsnc2c1)Cc1nc(Cc2cccc(C(F)(F)F)c2)no1	–
COc1ccc(-c2ccc(NS(=O)(=O)c3ccccc3Cl)cc2)nn1	11µM
O=C(Nc1cccc(C(F)(F)F)c1)N[C@H]1CO[C@H]2[C@@H]1OC[C@@H]2n1nnnc1Oc1ccccc1	–
Cn1c(C(=O)NC2CCN(Cc3ccccc3)CC2)cc2c1CCN(Cc1ccccc1)C2	–
Cc1cc(CNC(=O)c2cc(-c3ccco3)nc3c(Cl)cccc23)no1	8.91µM
CCc1noc(C)c1C(=O)N1CCC(c2[nH]ncc2-c2ccccc2C)CC1	–
COc1ccc2c(=O)n(CC(=O)N(C)Cc3cc(C)no3)ccc2c1OC	–
O=C(NCCc1ccccc1)N1CCCC(Cn2cnc3cccnc32)C1 (stereo not given)	–
CCOc1ccc(C(=O)Nc2ccc3nc(Nc4cccc(C(F)(F)F)c4)cc(C)c3c2)cc1OCC	3.2µM
CC(C)(Oc1nn(CC2CC2)c2ccc(CN3CCCC3)cc12)C(=O)NCC(F)(F)F	13µM
CCn1nccc1C(=O)N1CCCC(n2c(C)cnc2COC)C1 (stereo not given)	–
CN1C[C@H](NCc2cccc(Cl)c2)CCC[C@@H](C(=O)NCc2cc(F)cc(F)c2)CC1=O	–
O=C(NCc1ccccc1F)c1ccc(-c2ccc(N3CCSCC3)nc2)cc1	–
O=C(NCCn1ccn2nc(-c3ccc(F)cc3)cc2c1=O)c1ccc(F)c(Cl)c1	–
CN(C)c1ccc(-c2nnnn2[C@H]2CO[C@H]3[C@@H]2OC[C@@H]3NS(=O)(=O)c2ccc3ccccc3c2)cc1	–
COc1ccc(CCNC(=O)c2ccc3c(c2)N(Cc2ccccc2C)C(=O)c2ccccc2S3)cc1OC	–
COc1ccc(CN2C(=O)[C@@H]3C[C@@H](CN3Cc3ccc(S(C)(=O)=O)cc3)Oc3ccccc32)cc1	–
CC(C)(C)CC(=O)Nc1nc2c(s1)C[C@@H]1[C@](C)(CO)[C@H](O)CC[C@@]1(C)[C@@H]2CC(=O)NCCN1CCOCC1	–
SMILES	Pf Dd2 growth
COc1ccc(NC(=O)C2CC(=O)N(c3n[nH]c4cccc(F)c34)C2)cc1Cl (stereo not given)	–
COC1C(=O)N(CC2CC2)C12CCN(S(=O)(=O)c1cccc3cccnc13)CC2 (stereo not given)	–
Cc1noc(C2CC3(CCN(C(=O)c4n[nH]c(=O)c5ccccc45)CC3)CN2C)n1 (stereo not given)	–
COCCNc1ccc2nnc(-c3ccc(C)cn3)n2n1	–
COCCN1CCC(N2CCN(S(=O)(=O)c3ccc(C)cc3C)CC2)C1=O (stereo not given)	–
O=C(NCC1(COc2cnccn2)C[C@@H](O)[C@@H](O)C1)c1ccc(F)cc1 (stereo not given in full)	–
O=C1C[C@@H]2CCN(C(=O)COc3ccccc3)C[C@@H]2CCN1CCN1CCOCC1	–
COc1ccc(-c2cc3ccc(O)c(CN4CCC(C)CC4)c3oc2=O)cc1OC	2.5µM
CCn1c(=O)n(-c2ccc3c(c2)OCO3)c2nc(-c3cccc(OC)c3OC)nc(C(N)=O)c21	–
O[C@@H]1C[C@@H](c2nc(-c3ccc4c(c3)OCO4)no2)N(Cc2cccc(OC(F)(F)F)c2)C1	–
Cc1ccc(CN2C[C@@H]3C(=O)N(Cc4ccc5c(c4)OCO5)C(=O)[C@@H]3C2)cc1	–
COc1ccc(NC(=O)N2CCc3c(C(=O)N(C)C)cccc32)cc1	–
COc1ccc(CN2C(=O)CO[C@H](c3ccc(NC(=O)c4ccccc4C)cc3)[C@H]2CO)cc1	–
O=C(NC[C@H]1OC[C@@H](NCc2cnc[nH]2)[C@@H]1O)c1cccs1	–
CCC(C)NC(=O)c1sc2nc(C)c(C(=O)Nc3ccc(C)cc3C)c(-c3ccc(Cl)cc3)c2c1N (stereo not given)	–
O=C(NCC1(COc2cccnc2)C[C@@H](O)[C@@H](O)C1)C1CC1 (stereo not given in full)	7.9µM
O=C(COc1ccc(F)cc1)N1CCC(Oc2ccc(-c3noc(C4CC4)n3)cc2)C1 (stereo not given)	–[5.79 µM]
Cc1ccc(NC(=O)Nc2nc3c(s2)CCCCCC3)cc1C	–
Cc1cccc(CNC(=O)c2ccc3c(c2)N(C)C2CCCCN2C3=O)c1 (stereo not given)	4µM
COCC(=O)NC1CCC12CCN(C(=O)c1ccc3ccccc3n1)CC2 (stereo not given)	–
O=C1CC(c2noc(-c3ccc(Cl)cc3)n2)CN1c1ccc(F)cc1 (stereo not given)	–
CCN(C)C(=O)CCc1c(C)nn(-c2ccccc2)c1Oc1ccccc1F	–
COc1ccccc1-c1nc(C(=O)N2CCCC2)n2ccncc12	10µM
CCOC(=O)c1c(C)oc2nc(C)nc(N3CCN(c4cccc(C(F)(F)F)c4)CC3)c12	10µM
CC(=O)N1CCc2c(sc3c2c(=O)n(Cc2ccccc2)c(=O)n3Cc2ccc(C)cc2)C1	–
SMILES	Pf Dd2 growth
Cc1cc(C(=O)N2CCC(Oc3ccccc3)C2)n(C)n1 (stereo not given)	–
CNC(=O)[C@@H]1CN(C(=O)c2ccc(F)cc2Cl)C[C@H]1COC	–
Cn1cnnc1CC1CCN(C(=O)c2ccc(Oc3ccccc3)o2)CC1	–
COCCNC(=O)c1ccc(OC2CCN(CCC(C)c3ccc(C)o3)CC2)c(Cl)c1 (stereo not given)	4.5µM
CCNc1ncnc2sc3c(c12)CCN(Cc1ccc[nH]1)C3	1µM
COc1ccc(Nc2c3c(nc4ccc(NC(=O)/C=C/c5cc(OC)c(OC)c(OC)c5)cc24)CCCC3)cc1OC	2.5µM
OC1(c2csc(CN3CCOCC3)n2)CCN(C2COC2)CC1	–
CC(C)c1nc2c(c(-c3ccc(O)cc3)n1)CN(Cc1cccn1C)CC2	–
O=C(C1CCC1)N1CCC(c2noc(-c3ccncc3)n2)C1 (stereo not given)	–[5.79 µM]
CCn1ccc(C(=O)N2C[C@@H](Oc3cccnc3)C[C@H]2C(=O)N2CCOCC2)n1	–
COc1cc(NC(=O)CSc2nc(-c3ccccc3)no2)cc(OC)c1	1.1µM
CN1[C@@H](CCC(=O)N2CCc3ccccc32)CNC(=O)[C@@H]2[C@H]1CCN2CC(C)(C)C	–
Cc1c(CNCCCc2ccccc2)c(C(=O)O)c(C)n1Cc1ccc(Cl)cc1	8.9µM
CC(c1cccs1)N(C)S(C)(=O)=O (stereo not given)	–
COCC1CCCN(Cc2nc(C(c3ccccc3)c3ccccc3)no2)C1 (stereo not given)	11µM
COc1ccccc1NC(=O)N1CC2CC(C1)[C@H]1CCCC(=O)N1C2 (stereo not given in full)	–
CCC(=O)N1CCc2c(C(=O)NCc3cc(C)ccc3C)cccc21	11µM
COc1ccc(S(=O)(=O)Nc2ccc(C)n(CC(=O)NCc3ccccc3)c2=O)cc1	–
Cc1ccc(NC(=O)c2sc3nc(-c4cccs4)ccc3c2N)cc1F	–
